# Reference: PubChem BioAssay AID1566 (Sanford-Burnham Center for Chemical Genomics, 2009)
# Screen size: about 290,000 compounds; about 1,800 (0.62%) were called active. Rule as the data show it: active = inhibition above about 50%; inactive = the rest. Many of the other results were omitted from the sample, so actives are more common in it than they were. Peptide text beside a SMILES is read from it. * marks the point of attachment. OBn = c1ccc(CO*)cc1
# Test: NOD2 signaling inhibitors, cell-based, luminescence, uHTS, HEK293 (AID 1566)
# Conditions: HEK293 NOD2/NF-kB luciferase reporter, at 4 µM, active compounds read high
row,Compound,inhibition
1,CC(=O)c1c(C)[nH]c(C(=O)OCC(=O)Nc2ccc([N+](=O)[O-])cc2Cl)c1C,11% (inactive)
2,CCN1C(=O)/C(=C\c2ccc(-c3cccc(C(=O)OC)c3)o2)SC1=Nc1ccc(C(=O)O)cc1,4.2% (inactive)
3,O=C(O)c1cccc(-c2ccc(/C=C3/SC(=Nc4ccccc4)N(Cc4cccnc4)C3=O)o2)c1,53.1% (active)
4,O=C(O)CC(NC(=O)c1cccc([N+](=O)[O-])c1)c1ccc2c(c1)OCO2 (stereo not drawn),14.8% (inactive)
5,Cc1ccc(C23CC4CC(CC(NC(=O)NC(C)(C)CO)(C4)C2)C3)cc1,-8.2% (inactive)
6,CC(=O)C1=C(O)C(=O)N(c2nccs2)C1c1ccccc1 (stereo not drawn),-1.4% (inactive)
7,CCC(=O)N1CCc2cc(S(=O)(=O)CCC(=O)NC(C)CC)ccc21 (stereo not drawn),10.4% (inactive)
8,CCc1c(C)sc(NC(=O)c2cc(-c3ccc(OC)c(OC)c3)on2)c1C#N,11.3% (inactive)
9,CC(Oc1cc(C(F)(F)F)cc(C(F)(F)F)c1)C(=O)NC(N)=O (stereo not drawn),11.1% (inactive)
10,COc1ccc2cnn(CCOc3ccccc3)c(=O)c2c1OC,-68.5% (inactive)
11,Cc1ccc(S(=O)(=O)Nc2ccccc2-c2ccccc2)cc1,-12.5% (inactive)
12,CCCCc1c(C)nc2ccc(Br)cc2c1SCCC#N,18% (inactive)
13,Cn1c(=O)oc2cc(S(=O)(=O)N3CCC(C(=O)N4CC=C(c5ccccc5)CC4)CC3)ccc21,7.5% (inactive)
14,O=C1CCCN2N=C(SCC(=O)Nc3cccc(C(F)(F)F)c3)SC2=N1,58.1% (active)
15,O=C(Cn1nnc(N2CCCC2)n1)N/N=C/c1ccc(Cl)cc1,-2.3% (inactive)
16,N#CC1=C(SCC(=O)NC2CC2)NC(=O)C(C#N)C12CCCCC2 (stereo not drawn),-1.6% (inactive)
17,Cc1ccc(C(=O)N2CCCC(Nc3ccc(C)c(C)c3)C2)c(=O)[nH]1 (stereo not drawn),9.6% (inactive)
18,O=C(Cc1ccc(Cl)cc1)Nc1ccccc1Sc1ccccc1,0.7% (inactive)
19,COc1cc(C(=O)OCC(C)=O)c([N+](=O)[O-])cc1OC,0.4% (inactive)
20,CCCCOC(=O)C1=C(C)NC(=O)NC1c1ccc([N+](=O)[O-])s1 (stereo not drawn),17.4% (inactive)
21,CN1CCc2nc(NC(=O)COc3ccc4ccccc4c3)sc2C1,-39.7% (inactive)
22,CC(=O)Nc1ccc(NC(=O)C2CCC(CNS(=O)(=O)c3cccc4nsnc34)CC2)cc1 (stereo not drawn),-8.1% (inactive)

row,Compound,inhibition
1,Cc1nn(C(=O)CCCn2cc([N+](=O)[O-])cn2)c(C)c1Cl,16.7% (inactive)
2,COc1ccc(S(=O)(=O)N(CC(=O)NCc2ccccn2)Cc2ccccc2)cc1,-13.2% (inactive)
3,Cc1cccc2cc(CN(Cc3ccco3)C(=O)Nc3cccc(C#N)c3)c(Cl)nc12,55.3% (active)
4,Cc1ccc(NC(=O)C2=NNC(=O)CC2)cc1F,-17.2% (inactive)
5,CC1(C)Cc2c(c(-c3ccco3)nc3sc4c(NCCO)ncnc4c23)CO1,16.6% (inactive)
6,CCn1cc(CNC(=O)c2ccc3nc(Cc4ccc(OC)cc4)oc3c2)cn1,54.1% (active)
7,COc1ccc(NC(=O)CSc2ccc(-c3sc(C)nc3C)nn2)cc1OC,5.8% (inactive)
8,Cc1ccc(C)c(N(C)C(=O)c2cc3c(=O)[nH]c4ccc(C)cc4c3s2)c1,-16% (inactive)
9,Cc1ccc(NC(=O)Cc2ccccc2)c(C)c1,-14.9% (inactive)
10,Cc1cc(C(=O)COc2cccnc2[N+](=O)[O-])c(C)n1-c1ccccc1,20.6% (inactive)
11,COc1cc(/C=C2\COC/C(=C\c3ccc(O)c(OC)c3)C2=O)ccc1O,2% (inactive)
12,COCCCNC(=O)C1CC(=O)OC1c1ccc(OC)c(OC)c1 (stereo not drawn),-13% (inactive)
13,CCN(CC)C(=O)C1CCCN(Cc2ccccc2)C1 (stereo not drawn),-6.7% (inactive)
14,O=C(CCc1ccccc1Cl)Nc1cccc(S(=O)(=O)N2CCCC2)c1,4% (inactive)
15,O=C(O)COc1ccc(-c2nccc(-c3cccs3)n2)cc1,55.9% (active)
16,O=C(c1ccc(Oc2ccc([N+](=O)[O-])cc2Cl)cc1)N1CCCC1,15.1% (inactive)
17,O=C(NN1CCOCC1)c1ccc(S(=O)(=O)N2CCCCC2)cc1,4.3% (inactive)
18,O=C(CNC(=O)C1CCCCC1)NCc1ccco1,-3% (inactive)
19,CCN1C=CC(=C2C(=O)c3ccccc3C2=O)C=C1,54.1% (active)
20,C/C(=N/NC(=O)Cc1c(C)[nH][nH]c1=O)c1ccc(O)cc1,-3% (inactive)
21,Cc1nc2ncnn2c(N2CCN(C(c3ccccc3)c3ccccc3)CC2)c1C,11.8% (inactive)
22,O=C(Nc1ccc2ccccc2n1)Nc1ccccc1F,-1.1% (inactive)

row,Compound,inhibition
1,COc1cccc(OCCn2c(C)c(/C=N/n3cnnc3)c3ccccc32)c1,10.9% (inactive)
2,Cc1ccc(S(=O)(=O)N/N=C\c2ccc([N+](=O)[O-])o2)cc1C,33.4% (inactive)
3,COc1ccccc1-c1nc(C#N)c(N2CCN(c3ccccc3)CC2)o1,-1.7% (inactive)
4,CCC(=O)C1CCCN(C(=O)c2ccc3nc(-c4cccc(OC)c4)oc3c2)C1 (stereo not drawn),-51.5% (inactive)
5,O=C(COC(=O)c1ccc(Br)cc1)NC1CCCC1,10.3% (inactive)
6,COc1ccc(N(CC(=O)N/N=C/c2ccc3c(c2)OCO3)S(=O)(=O)c2ccc(NC(C)=O)cc2)cc1,-7.5% (inactive)
7,CN(C)/N=C/C=C1\CC/C(=C\c2ccc(Br)cc2)C1=O,-21.2% (inactive)
8,CCN(CC)c1ccc(/C=N/N2CCN(Cc3ccccc3Cl)CC2)cc1,4.7% (inactive)
9,COc1ccccc1C(=O)Nc1ccc(C(=O)c2ccccc2)cc1,4.1% (inactive)
10,Cc1sc2ncnc(NCC(c3ccccc3)N(C)C)c2c1C (stereo not drawn),10.2% (inactive)
11,Cc1ccc(-n2c(C)cc(C(=O)COc3cccnc3[N+](=O)[O-])c2C)cc1,30.3% (inactive)
12,Cc1cc(C(=O)NNC(=S)NCC(C)C)no1,-0.2% (inactive)
13,COc1ccc(-c2nnc3sc(C4CCCCC4)nn23)cc1OC,13.6% (inactive)
14,O=c1oc2ccccc2cc1-c1cn(-c2ccccc2)c(=S)[nH]1,80.6% (active)
15,CSc1ccc(C(=O)C2CCCN(C(=O)CCc3c(C)nn(C)c3C)C2)cc1 (stereo not drawn),50.1% (active)
16,c1ccc(CCNc2ncnc3ccccc23)cc1,28.7% (inactive)
17,O=C(Nc1cccc(-n2cccn2)c1)C1CCCN(Cc2ccc(C#CCCO)cc2)C1 (stereo not drawn),-17.7% (inactive)
18,O=C(COC(=O)c1ccccc1O)Nc1cccc(S(=O)(=O)NC2=NCCCCC2)c1,14.9% (inactive)
19,Cc1ccc2c(C)c(C(=O)Nc3c(C)n(C)n(-c4ccccc4)c3=O)oc2c1C,22.4% (inactive)
20,S=C(Nc1cc(Cl)cc(Cl)c1)N1CCN(c2ccccn2)CC1,14.1% (inactive)
21,COc1ccc(N2C(N)=NC(N)=NC2(C)C)cc1,-2.7% (inactive)
22,CCC(=O)N1CCN(c2nc(C)nc3sc(C)c(C)c23)CC1,8.8% (inactive)

row,Compound,inhibition
1,COc1ccc(-c2noc(CCC(=O)O)n2)cc1,11.3% (inactive)
2,Cc1cc(Br)c(S(=O)(=O)NCc2ccncc2)cc1C,48.6% (inactive)
3,COc1ccc(S(=O)(=O)N2CCN(CC(O)COc3ccc(C#N)cc3)CC2)cc1OC (stereo not drawn),1.5% (inactive)
4,Cc1ccc(S(=O)(=O)N2CCCCC2)cc1NC(=O)CSc1ncnc2ccccc12,-36.1% (inactive)
5,Cc1cccc(-n2ncc3c(N(C)Cc4ccccc4)ncnc32)c1,-120% (inactive)
6,CC(=O)NCC(=O)N[C@@H](CC(=O)OCc1ccccc1)C(=O)OCc1ccccc1 (Ac-Gly-Asp(OBn)-OBn),15.4% (inactive)
7,CC1CCN(S(=O)(=O)c2nnc(NC(=O)c3cccc([N+](=O)[O-])c3)s2)CC1,37.1% (inactive)
8,O=C(/C=C/c1cn(-c2ccccc2)nc1-c1cccnc1)N1CCCCC1,10% (inactive)
9,COc1ccc(COC(=O)C2=C(C)NC(=O)NC2c2ccc(O)cc2)cc1 (stereo not drawn),5.6% (inactive)
10,CC(C)Cc1ccc(C(C)C(=O)Nc2ccccc2O)cc1 (stereo not drawn),22.9% (inactive)
11,CCO[C@@H]1OC(C(=O)NCc2ccccc2)=C[C@H](c2ccc(Br)cc2)[C@H]1CCCO,-1.4% (inactive)
12,Cc1cccc(NC(=O)CSc2ncnc3sc(C)c(C)c23)n1,36.5% (inactive)
13,COc1ccc(/C=C2\CCC/C(=C\C=N\N(C)C)C2=O)cc1,-25.5% (inactive)
14,CN(Cc1nc(Cc2ccccc2F)no1)Cc1cccc2ncccc12,19.2% (inactive)
15,CCCN(CCC)S(=O)(=O)c1ccc(C(=O)NNc2nc(-c3ccccc3)c3cc(Br)ccc3n2)cc1,-5% (inactive)
16,O=C(COc1cccc(Cl)c1)Nc1nc(-c2ccc(S(=O)(=O)N3CCOCC3)cc2)cs1,-0.1% (inactive)
17,CCN(CC)C(=O)C1CCN(S(=O)(=O)c2ccc3c(c2)CCCN3C(=O)C2CCC2)CC1,23.6% (inactive)
18,CCOc1ccc(CN(C(=O)c2oc3ccccc3c2C)C2CCS(=O)(=O)C2)cc1 (stereo not drawn),-8.4% (inactive)
19,Cc1cc(C)c(S(=O)(=O)N2CCCOC2CNC(=O)C(=O)NCc2ccco2)c(C)c1 (stereo not drawn),15% (inactive)
20,O=C1CCN(Cc2ccc([N+](=O)[O-])cc2)CCN1[C@H](CO)c1ccccc1,8.7% (inactive)
21,Cc1[nH]n(-c2ccccc2)c(=O)c1-c1ccc(Cl)cc1,-50.4% (inactive)
22,COc1ccc(-n2c(C)cc(C3=NNC(=NC4CC4)SC3)c2C)cc1,-16.5% (inactive)
